Measured values published in PubChem BioAssay AID1851 (National Center for Advancing Translational Sciences (NCATS), 2009).
Hit rate of the full screen: of about 16,000 compounds, about 5,100 (32%) were called active. Inconclusive results (about 25%) are left out. The list shows a part of the results. Values without a mark were called inactive. Calls follow the shape of the dose curve; as a rule, active = well fitted curve in the direction sought with a large enough effect; inconclusive = small, poorly fitted or top-dose-only effect, or effect the other way; inactive = no such curve, though single readings can be large or run the other way.

molecular target: Cytochrome P450 3A4 (Homo sapiens) (UniProt P08684); test: Cytochrome panel assay with activity outcomes; settings: recombinant CYP, pro-luciferin dealkylation, luminescence, p450-cyp3a4; series mostly up to 57.1 µM; activity, negative = inhibition: at the top concentration
Sequence (P08684 whole entry, looked up): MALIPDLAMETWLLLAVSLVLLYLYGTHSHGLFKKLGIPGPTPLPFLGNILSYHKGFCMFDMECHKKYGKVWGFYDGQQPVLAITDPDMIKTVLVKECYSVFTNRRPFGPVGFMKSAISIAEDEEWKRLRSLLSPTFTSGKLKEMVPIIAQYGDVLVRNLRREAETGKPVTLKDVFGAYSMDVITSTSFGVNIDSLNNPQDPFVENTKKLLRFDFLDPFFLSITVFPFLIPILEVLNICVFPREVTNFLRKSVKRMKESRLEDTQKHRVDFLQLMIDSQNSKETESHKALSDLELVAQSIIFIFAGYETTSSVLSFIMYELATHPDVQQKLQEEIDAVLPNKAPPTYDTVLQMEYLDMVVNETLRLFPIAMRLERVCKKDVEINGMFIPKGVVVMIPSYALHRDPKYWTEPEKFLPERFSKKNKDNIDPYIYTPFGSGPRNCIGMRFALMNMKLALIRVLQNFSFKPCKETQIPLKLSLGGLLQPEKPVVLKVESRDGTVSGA
% is scaled to controls: 0 for no effect and ±100 for the full control effect.

Structure (SMILES) | activity, negative = inhibition | AC50
COc1ccc2[nH]cc(CCNc3ccnc(-c4ccccc4C(F)(F)F)n3)c2c1 | – | 2 µM (active)
COc1ccc(Oc2ncc3nc(-c4cc(F)cc(F)c4)c(=O)n(C)c3n2)cc1 | – | 5.01 µM (active)
O=C(O)c1ccc(OCc2ccccc2)c(Cl)c1 | -32.8% [at 11.4 µM] | –
Cc1cccc(C(=O)NNC(=O)C(=O)NC(C)(C)C)c1 | -10.6% | –
COc1ncc2nc(-c3ccc(F)cc3)c(=O)n(C)c2n1 | – | 20 µM (active)
COc1ccc(CC(=O)N2CCN(c3ccc(C4=NNC(=O)CC4C)cc3)CC2)cc1 (stereo not drawn) | -9.27% [at 2.29 µM] | –
CC1=NNC(=S)NCCCN2CCN(CCCNC(=S)NN=C(C)C=NNC(=S)NCCCN3CCN(CCCNC(=S)NN=C1)CC3)CC2 | -1.88% [at 11.4 µM] | –
Cc1cc(N)n(-c2ccccc2)n1 | -14.7% | –
CCCCN(C)CCCNC(=O)c1ccc(N2CCCC2=O)cc1 | -1.44% | –
CCCCCCC/C=C\CCCCCCCCC(=O)O | -7.01% | –
Cc1nnc(C)n1/N=C/c1cccs1 | -16.5% | –
CCOC(=O)N/N=C1/C[C@@H](O)[C@@H](O)[C@@H]2[C@@H]3C(=O)N(C4CCCCC4)C(=O)[C@H]3CC[C@@H]12 | -20.8% [at 11.4 µM] | –
COc1cccc(-c2nccc(NCc3cccs3)n2)c1 | – | 5.01 µM (active)
COc1ccc(CNc2cc(-c3ccccc3OC)ncn2)c(OC)c1 | – | 6.31 µM (active)
CN(C)S(=O)(=O)c1cc([N+](=O)[O-])ccc1N1CCCCCC1 | – | 12.6 µM (active)
O=C(c1ccccc1)c1ccc(OCCn2cnc3ccccc3c2=O)cc1 | 26.6% [at 2.29 µM] | –
O=C(CCc1nc2ccccc2c(=O)[nH]1)OCC(=O)N1CCN(S(=O)(=O)c2ccccc2)CC1 | – | 7.94 µM (active)
O=C(Cn1cnc2ccccc2c1=O)Nc1nnc(SCc2ccccc2)s1 | -5.34% | –
Clc1ccc(-c2nnc(CCc3ccccc3)o2)c(Cl)c1 | 0.747% [at 2.29 µM] | –
CC(C)COCC1CC2(CC(C)(c3csc(N)n3)OC2=O)C(=O)O1 (stereo not drawn) | – | 14.1 µM (active)
Cc1cc(NC(=O)c2cccc(F)c2)no1 | -14.9% | –
Cc1nc(C(=O)Nc2cccc(Cl)c2Cl)nn1-c1cc(OC(C)C)c(Cl)cc1Cl | -26.4% | –
CCOC(=O)C1=C(C)NC(=S)NC1c1cccc(O)c1 (stereo not drawn) | – | 1 µM (active)
O=C(c1cc(C(F)(F)F)cc(C(F)(F)F)c1)N1CCC2(CCCN(Cc3nccs3)C2)CC1 | – | 20 µM (active)
c1cncc(CNc2nc(-c3ccoc3)nc3ccccc23)c1 | – | 7.94 µM (active)
O=c1cc(CSc2nnc(-c3cccnc3)n2-c2ccccc2F)nc2sccn12 | – | 2.82 µM (active)
COc1ccc2c(c1OC)C(=O)N(C(C)C(=O)O)C2=O (stereo not drawn) | 4.09% | –

Structure (SMILES) | activity, negative = inhibition | AC50
COn1c(SCc2cccc(Cl)c2)nc2ccccc2c1=O | -25.3% | –
O=C(O)/C=C/c1cn(-c2ncc(C(F)(F)F)cc2Cl)c2ccccc12 | -5.59% | –
O=C(O)c1cc(=O)c2ccc(Cl)cc2[nH]1 | -8.53% | –
O=C(O)[C@@H]1[C@@H]2C[C@H]([C@@H](Br)[C@H]2N2C(=O)CCC2=O)[C@@H]1C(=O)O | 2.42% [at 11.4 µM] | –
CN1CCN(c2ncc3nc(CCc4ccccc4)c(=O)n(Cc4ccc(F)cc4)c3n2)CC1 | – | 5.01 µM (active)
CCCC[C@@H]1C[C@H]1C(NC(=O)c1cccs1)c1ccc(C(F)(F)F)cc1 (stereo partly drawn) | – | 3.16 µM (active)
COc1ccc(C(C(=O)NC2CCCC2)N(Cc2ccc(F)cc2)C(=O)c2ccn[nH]2)cc1OC (stereo not drawn) | – | 3.98 µM (active)
O=c1c(-c2nc3ccccc3s2)cccn1Cc1ccccc1 | – | 17.8 µM (active)
COC(=O)C/C=C\[C@@H](C)[C@@H]1C=C[C@H](OC(C)=O)[C@H](COC(C)=O)O1 | -23.4% [at 11.4 µM] | –
CCC(CC)C(=O)NCCN1CCN(C(=O)C(CC)CC)CC1 | 2.98% [at 2.29 µM] | –
CC1CCN(CC[C@H]2CCCN2S(=O)(=O)c2cccc(O)c2)CC1 | -17.8% | –
CN1CCN(/C=N/C2=C(C#N)C(c3ccccc3)C3=C(CC(C)(C)CC3=O)O2)CC1 (stereo not drawn) | 1.82% [at 2.29 µM] | –
O=C(ON=C1CCN(S(=O)(=O)c2ccccc2)CC1)c1ccccc1 | 2.57% | –
Nc1[nH]n2c(=O)c3c(nc2c1N=Nc1ccccc1)CCCC3 | – | 5.01 µM (active)
CCc1ccc(OCC(=O)NC(=S)Nc2ccc(F)cc2)c(Br)c1 | -0.136% [at 2.29 µM] | –
O=C(N[C@@H](c1ccccc1)[C@@H]1C[C@H]1C(=O)O)OCc1ccccc1 | -15.8% | –
COc1cccc(/C(O)=C2/C(=O)C(=O)N(c3cc(C)on3)C2c2cccs2)c1 (stereo not drawn) | – | 28.2 µM (active)
COc1ccc(N2C(=O)CCC(C(=O)Nc3ccccn3)C2c2ccc(OC)c(OC)c2)cc1 (stereo not drawn) | – | 20 µM (active)
O=C(Nc1ccc2ccccc2c1)[C@H]1C[C@@H]1[C@H](NP(=O)(c1ccccc1)c1ccccc1)c1ccccc1 | – | 2.51 µM (active)
COc1ccc(C[N+](C)(C)N)cc1OC | -9.55% [at 11.4 µM] | –
COc1ccc(NC(=O)N2CC3(CCN(C(=O)c4ccco4)CC3)C2)cc1 | -10.7% | –
Nc1c(-c2cccs2)cnn1-c1nc(-c2ccc(F)cc2)cs1 | – | 3.98 µM (active)
CCOC(=O)C1CCCN(S(=O)(=O)c2ccccc2)C1 (stereo not drawn) | -22.8% | –
CC(C)=CCC/C(C)=C/CO/N=C1/C[C@@H](O)[C@@H](O)[C@@H]2[C@@H]3C(=O)N(Cc4ccc5c(c4)OCO5)C(=O)[C@H]3CC[C@H]12 | – | 1.58 µM (active)
COc1ccc(-c2cc([C@H](O)[C@@H]3CCCCN3)c3ccccc3n2)cc1 | -6.63% [at 11.4 µM] | –
Cc1ccccc1-c1cncnc1NCc1cccnc1 | – | 0.631 µM (active)
